The values below come from the supplement of paper PMC6555819.

Common to all, as to experiment: PBM binding z-score (relative to random genomic background probes); higher = stronger binding; sequences stand for … in GC…GCGATTGACAGCGTAGAATGAAGG
Assay [1] relates to FXR:RXRa (NR concentration 270 nM, RXRa partner concentration 90 nM). The essentials:
(§1)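 Custom Agilent 4×180K protein-binding microarrays carried double-stranded probes. Their 34-nt variable regions held direct-repeat seeds, single-nucleotide variants, half-site ablations and random human genomic background sequences. Arrays were incubated 1 h with ligand-free nuclear receptor dimers in PBS pH 7.4, 2% milk, 0.02% Triton X-100, 1 mM DTT, 0.2 mg/mL BSA and 0.4 mg/ml salmon testes DNA. Antibodies against each partner (one per run) detected binding, and scanned fluorescence was regression-normalized. Binding z-scores use random background probes as reference.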

Assay [2] has as its system LXRa:RXRa (NR concentration 270 nM, RXRa partner concentration 90 nM). The essentials:
as §1

For assay [3], the system named is LXRa homodimer (NR concentration 270 nM). In short, it runs like this:
as §1

In assay [4] the test system is LXRb:RXRa (NR concentration 270 nM, RXRa partner concentration 90 nM). The essentials: as §1
Assay [5] deals with LXRb homodimer (NR concentration 270 nM). The essentials:
as §1

Assay [6] concerns PPARa:RXRa (NR concentration 270 nM, RXRa partner concentration 90 nM). In short, it runs like this: as §1
Assay [7] has as its system PPARg:RXRa (NR concentration 180 nM, RXRa partner concentration 90 nM). In short, it runs like this:
as §1

Assay [8] deals with PPARg:RXRa 270nM:90nM, anti-RXR (NR concentration 270 nM, RXRa partner concentration 90 nM). The essentials:
as §1

Assay [9] concerns PPARg:RXRa 30nM:10nM, anti-RXR (NR concentration 30 nM, RXRa partner concentration 10 nM). In short, it runs like this: as §1
Assay [10] relates to PPARg:RXRa 90nM:30nM, anti-RXR (NR concentration 90 nM, RXRa partner concentration 30 nM). In short, it runs like this:
as §1

The subject of assay [11] is PPARg:RXRa DBDmut IVT, anti-RXR (DBD mutation: RXRa K156A/R161A, NR concentration 270 nM, RXRa partner concentration 90 nM). The essentials:
as §1

Assay [12] concerns PPARg:RXRa IVT, anti-PPARg (NR concentration 270 nM, RXRa partner concentration 90 nM). The essentials: as §1
In assay [13] the test system is PPARg DBDmut:RXRa IVT, anti-PPARg (DBD mutation: PPARg1 K132A/R137A, NR concentration 270 nM, RXRa partner concentration 90 nM). The essentials:
as §1

Assay [14] concerns PPARg DBDmut IVT, anti-PPARg (DBD mutation: PPARg1 K132A/R137A, NR concentration 270 nM). In short, it runs like this: as §1
Assay [15] has as its system PPARg homodimer (NR concentration 180 nM). In short, it runs like this:
as §1

The subject of assay [16] is PXR:RXRa (NR concentration 270 nM, RXRa partner concentration 90 nM). The essentials: as §1
In assay [17] the test system is PXR homodimer (NR concentration 270 nM). In short, it runs like this: as §1
Assay [18] concerns RARa:RXR (NR concentration 270 nM, RXRa partner concentration 90 nM). The essentials: as §1
In assay [19] the test system is RARa homodimer (NR concentration 270 nM). The essentials:
as §1

Assay [20] concerns RARb:RXRa (NR concentration 270 nM, RXRa partner concentration 90 nM). The essentials:
as §1

For CAGCCTAGGTCCGGGCCAGTATAGGAGGAACGTT, the PBM binding z-score was -0.987 in assay [1]; -1.11 in [2]; -0.834 in assay [3]; -1.41 in [4]; -1.47 in [5]; -1.78 in assay [6]. The PBM binding z-score is -0.191 in assay [7]; -0.878 in assay [8]; -0.996 in assay [9]; -1.2 in [10]; -1.2 in assay [11]; -1.1 in assay [12]. The PBM binding z-score in assay [13] is -2.15; in [14] it was -1.84; in assay [15], -1.61; in [16] it was -1.01; in assay [17], -0.992; in assay [18] it was -1.12. Besides, the values for the PBM binding z-score in [19] and in [20] were -1.43 and -0.671, respectively.

For AATACAGGGTCACTAGGCCAGAGGAGGTACGAAT, the PBM binding z-score in [1] came to 5.85; in [2], 4.93; in assay [3], 0.963; in assay [4], 3.62; in assay [5] it was 1.31; in assay [6], 5.54. Moreover, the PBM binding z-score worked out at 8.18 in assay [7]; 6.63 in assay [8]; 3.82 in [9]; 5.65 in assay [10]; 3.99 in [11]; 5.89 in assay [12]. Moreover, the PBM binding z-score in assay [13] was 1.86; in assay [14], 1.11; in assay [15], 2.18; in assay [16] it was 2.95; in assay [17], 0.559; in [18], 4.12. Moreover, the PBM binding z-score worked out at 0.96 in assay [19] and 4.17 in [20].

As to CCTAGTTGGACAAGGTCACACACGCTATAGGTAC, the PBM binding z-score is 3.57 in assay [1]; 3.53 in assay [2]; 1.48 in assay [3]; 3.58 in assay [4]; 0.67 in assay [5]; 4.1 in assay [6]. The PBM binding z-score in assay [7] turned out to be 2.58; in [8] it was 2.92; in assay [9], 0.968; in [10], 2.08; in [11], 0.793; in [12], 2.52. Also, the PBM binding z-score in [13] was 0.526; in assay [14] it was 0.701; in assay [15], 3.15; in assay [16], 3.9; in assay [17], 1.97; in assay [18], 4.4. In addition, the PBM binding z-score in assay [19] worked out at 2.1; in assay [20] it was 3.85.

For the sequence CCTATTAGTTGAACATAAGGGCAACCGAAGCTCG, the PBM binding z-score in assay [1] came out at 0.402; in assay [2] it was 0.518; in [3] it was 0.603; in [4], 0.454; in assay [5], 0.71; in assay [6], 0.594. In addition, the PBM binding z-score in assay [7] was 0.576; in assay [8], 0.441; in assay [9], 0.18; in assay [10] it was 0.415; in assay [11], 0.458; in [12], 0.463. Also, the PBM binding z-score in assay [13] worked out at 0.856; in assay [14], 0.515; in assay [15] it was 1.56; in assay [16], 0.574; in assay [17], 0.963; in assay [18], 0.973. Moreover, the PBM binding z-score turned out to be 1.2 in assay [19] and 1.38 in assay [20].

For the sequence GCTGCTAGGTCAACTGATGGTAAGCTAAAGCTCG, the PBM binding z-score in [1] is 3.67; in assay [2] it was 2.53; in assay [3], -0.233; in [4] it was 1.66; in [5] it was -0.0534; in [6], 3.56. For the same sequence, the PBM binding z-score in [7] amounted to 2.6; in assay [8] it was 2.85; in assay [9], 0.773; in [10] it was 2.04; in [11], 5.03; in [12] it was 3.79. Further, the PBM binding z-score in assay [13] is -0.843; in [14], -0.572; in assay [15], 1.33; in assay [16] it was 1.29; in assay [17], -0.824; in assay [18] it was 2.02. Moreover, the results for the PBM binding z-score in assay [19] and in assay [20] were 0.282 and 4.06, respectively.

As to CTACCAAGGTGAACAAGGTTGTTGATTACTATTC, the PBM binding z-score in assay [1] is 0.708; in [2], 0.561; in [3], -0.172; in assay [4], 1.36; in [5], -0.417; in assay [6], 1.53. For the same sequence, the PBM binding z-score in assay [7] was 0.7; in assay [8], 0.746; in [9], -0.199; in assay [10], 0.615; in assay [11], 2.39; in [12] it was 2.42. Also, the PBM binding z-score in assay [13] was -0.144; in assay [14], 0.038; in assay [15], 0.436; in assay [16] it was 1.04; in [17] it was 0.435; in [18], 0.73. Moreover, the values for the PBM binding z-score in assay [19] and in [20] were 0.287 and 1.57, respectively.

For the sequence ACAGACAGGTGATGAAGGTAACTAAGGCTATCAT, the PBM binding z-score is -0.0463 in assay [1]; -0.218 in assay [2]; -0.177 in assay [3]; 0.0824 in assay [4]; -0.634 in [5]; 0.196 in assay [6]. Further, the PBM binding z-score in assay [7] was 0.606; in assay [8] it was 0.00614; in assay [9] it was 0.045; in [10], 0.0556; in [11], -0.224; in [12], 0.73. Moreover, the PBM binding z-score in assay [13] was 0.827; in assay [14] it was -0.211; in [15], 0.053; in assay [16], 0.0666; in assay [17], 0.104; in assay [18] it was 0.191. For the same sequence, the results for the PBM binding z-score in assay [19] and in assay [20] were 0.0422 and 0.371, respectively.
